LmPK inhibitor: LmPK (Leishmania mexicana) enzyme inhibition; AID 1721; Potency, µM (top dose mostly 57.5 µM), actives largely listed as inhibitors; purified LmPK, Kinase-Glo ATP luminescence, 1 h; hit rate 0.37% among 290,000; active means well fitted curve in the direction sought with a large enough effect; inconclusive means small, poorly fitted or top-dose-only effect, or another doubt; inactive means no such curve, though single readings can be large; an effect the other way counts as inactive or inconclusive
Target sequence (Q27686 whole entry, looked up): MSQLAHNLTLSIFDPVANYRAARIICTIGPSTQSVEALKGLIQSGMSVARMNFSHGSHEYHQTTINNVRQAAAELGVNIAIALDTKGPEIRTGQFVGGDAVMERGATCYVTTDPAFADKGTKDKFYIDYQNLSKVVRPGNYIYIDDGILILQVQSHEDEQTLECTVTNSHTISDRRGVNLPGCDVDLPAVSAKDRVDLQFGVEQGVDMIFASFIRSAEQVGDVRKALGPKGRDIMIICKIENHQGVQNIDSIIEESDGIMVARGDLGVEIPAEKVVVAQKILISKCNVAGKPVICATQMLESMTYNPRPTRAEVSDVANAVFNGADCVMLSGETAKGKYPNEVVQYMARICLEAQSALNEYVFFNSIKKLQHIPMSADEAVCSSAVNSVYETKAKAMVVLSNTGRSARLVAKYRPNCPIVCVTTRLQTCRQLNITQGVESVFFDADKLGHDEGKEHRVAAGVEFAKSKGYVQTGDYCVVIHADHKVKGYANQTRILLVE
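Purified LmPK (0.1 nM) with 0.5 mM PEP and 0.1 mM ADP in imidazole buffer pH 7.2 with MgCl2/KCl, 1 h at room temperature. ATP formed was read by luciferase luminescence and normalized to no-enzyme and uninhibited controls.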
TbPYK inhibitor: T. brucei pyruvate kinase inhibition. Q57TT1. TbPYK enzyme, Kinase-Glo Plus ATP luminescence, 45 min. Potency, µM (series often up to 76.8 µM), usual class: inhibitors. hit rate 0.12% among 410,000. AID 624173; active means well fitted curve in the direction sought with a large enough effect; inconclusive means small, poorly fitted or top-dose-only effect, or another doubt; inactive means no such curve, though single readings can be large; an effect the other way counts as inactive or inconclusive; further: nearly all actives have a fitted effect of over 50% in size
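T. brucei PYK with substrate was exposed to pin-transferred compounds across a concentration series, then started with 130 uM ADP (final). After 45 min at room temperature, Kinase-Glo Plus luminescence was read, normalized and curve-fitted.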
CHX counter: counter-screen for Shiga toxin inhibitors: cycloheximide protein synthesis inhibition; hit rate 12% among 300,000; max response, %; AID 2314; cell reporter, cycloheximide protein synthesis inhibition counterscreen; in the data active means max response mostly above about 13%, no sharp cut-off; inactive means mostly below about 14%; further: read at 38.3 µM for the half of the compounds with a filed dose
Shiga toxin inh: inhibitors of Shiga toxin in Vero cells | Vero cells, Shiga toxin protein synthesis inhibition reporter | inhibition, % at 38.7 µM | hit rate 9.2% among 290,000 | AID 2315; in the data active means inhibition mostly above about 28%, no sharp cut-off; inactive means mostly below about 43%
NS1 inh: influenza NS1 inhibition. AID 2326. hit rate 0.4% among 270,000. Potency, µM (doses to about 46.1 µM); further: actives are rising curves; nearly all actives have a fitted effect of over 50% in size
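Read-out: OD600 growth recovery of NS1-expressing budding yeast. Cells grown overnight at 30C in -URA glucose medium, washed, resuspended and diluted 1:100 in 2% galactose assay medium, pH 6.0. Same strain lacking NS1 served as positive control.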
SARS PLP yeast: SARS-CoV PLP inhibition in yeast. S. cerevisiae expressing SARS-CoV PLpro, growth rescue. Potency, µM (doses to about 32.9 µM), most hits filed as activators. hit rate 0.19% among 330,000; further: nearly all actives have a fitted effect of over 55% in size
Each line names hits and unclear results; the compound was inactive in the other large screens. This is one part of a sample in which hits are shown more often than they occur. Unless noted, the call rests on the fitted dose curve.

Cc1ccc2nc(NC(=O)Cn3cc4c(n3)CCCCC4)sc2c1	CHX counter 16
O=C(CCNC(=O)c1ccccc1Cl)Nc1nc(-c2ccc(F)cc2)cs1	none
CCn1nc(C(=O)N[C@@H](CCSC)c2nc3ccccc3[nH]2)c2ccccc2c1=O	CHX counter 25
O=C(Nc1cccc(F)c1)NC1CC2CCCC(C1)N2C1CC1 (configuration not stated)	none
CN(C)/C=N/C(=S)Nc1ccc(Cl)cc1	CHX counter 35, Shiga toxin inh 65
COc1ccc(-n2ncc3c2CC(C)(C)CC3NC(=O)c2ccc(OC)o2)cc1 (configuration not stated)	none
Fc1ccc(CNc2ccc(CNc3ncn[nH]3)cc2)cc1	CHX counter 22
COc1cc(OC)c(NC(=O)Nc2c(C)n(C)n(-c3ccccc3)c2=O)cc1Cl	none (no result: LmPK inhibitor, CHX counter, Shiga toxin inh, NS1 inh, SARS PLP yeast)
C=CCN1C(=O)C(C)(C)N(C(=O)c2cccc([N+](=O)[O-])c2)c2ccccc21	none
O=C1/C(=C\c2ccc([N+](=O)[O-])cc2)CCc2ccccc21	LmPK inhibitor inconclusive, CHX counter 25.8
CCc1ccc2nc(N3CCN(C(=O)c4ccccc4)CC3)sc2c1	none (no result: LmPK inhibitor, CHX counter, Shiga toxin inh, NS1 inh, SARS PLP yeast)
COc1cc2c(cc1OC)/C(=C/C(=O)c1ccccc1)NCC2	none
COc1cc2c(cc1OC)C1O[C@](CCCCN3C(=O)c4ccccc4C3=O)(C2)OC2=C1C(=O)OC1(CCCCC1)C2	none (no result: TbPYK inhibitor)
Nc1c2c(nc3sc4c(c13)CCCCC4)CCCC2	CHX counter 62, Shiga toxin inh 137
CC1(C)Cc2c(sc3[nH]c(=O)n(CC(=O)NCC4CCCO4)c(=O)c23)CO1 (configuration not stated)	none
Cc1noc(C)c1COc1cccc(C(=O)Nc2ccc(OCc3ccccc3)cc2)c1	CHX counter 12
COc1ccc(Oc2nnnn2-c2ccccc2)cc1	CHX counter 32, Shiga toxin inh 31
c1ccc2c(c1)Oc1cccc3cccc-2c13	CHX counter 12, Shiga toxin inh 25
COc1cccc(N2CCN(C(=O)C3CCCN(c4ncnc5c4nc4n5CCCCC4)C3)CC2)c1 (configuration not stated)	none
CC(=O)NCCc1csc(-c2ccccc2)n1	CHX counter 16.0
CCOC(=O)c1sc(=NC(=O)c2ccc(C)c(C)c2)n(C)c1C	CHX counter 63, Shiga toxin inh 67 (no result: NS1 inh)
O=C(Nc1ccc(F)cc1)Nc1csc2ccccc12	CHX counter 21, Shiga toxin inh 97
CC(C)c1ccc(NC(=S)Nc2ccc3cn[nH]c3c2)cc1	CHX counter 22, Shiga toxin inh 73 (no result: NS1 inh)
Cc1ccc(C)c(Nc2nn3c(=O)c4ccc(C(=O)NCc5ccccc5)cc4nc3s2)c1	none (no result: LmPK inhibitor, CHX counter, Shiga toxin inh, NS1 inh, SARS PLP yeast)
COc1ccc(-n2nnnc2SCC(=O)Nc2ccc3c(c2)OCCO3)c(OC)c1	CHX counter 46.0, Shiga toxin inh 74.1
Cn1c(=O)c2[nH]cnc2n(C)c1=O.[CH2-][C@H](Cc1cccc2cc(C(=O)O)c(=O)oc12)OC.[Hg].[OH-]	none (no result: LmPK inhibitor, TbPYK inhibitor, CHX counter, Shiga toxin inh, SARS PLP yeast)
CCOC(=O)Cn1c(=O)oc2cc(S(=O)(=O)N3CCN(c4cccc(C)c4C)CC3)ccc21	none (no result: LmPK inhibitor, CHX counter, Shiga toxin inh, NS1 inh, SARS PLP yeast)
OCc1cn(-c2ccccc2)nc1-c1cccnc1	none
CSc1nsc(SCC(=O)Nc2ccccc2F)n1	CHX counter 31, Shiga toxin inh 58
O=C1Nc2ccccc2/C1=C/c1ccccc1F	CHX counter 13
N#CC1=C2SCN(c3ccc(F)cc3)CN2C(=O)CC1c1cccc(F)c1 (configuration not stated)	TbPYK inhibitor inconclusive, NS1 inh inconclusive
CCNC(=O)C1(C)CCN(Cc2ccc(OC(F)(F)F)cc2)C1 (configuration not stated)	none (no result: LmPK inhibitor, CHX counter, Shiga toxin inh, NS1 inh, SARS PLP yeast)
COc1ccc(-c2coc3cc(O)ccc3c2=O)cc1	none (no result: LmPK inhibitor, CHX counter, Shiga toxin inh, NS1 inh, SARS PLP yeast)
O=C(NCCO)Nc1ccc(Cl)cc1	none
CSc1nncc(-c2ccc(F)cc2)n1	CHX counter 14.1
CC(=O)N1CCCc2cc(S(=O)(=O)N3CCCCC3)ccc21	none (no result: LmPK inhibitor, CHX counter, Shiga toxin inh, NS1 inh, SARS PLP yeast)
COc1ccc(C(=S)N2CCN(c3ccccc3C)CC2)cc1OC	none (no result: LmPK inhibitor, CHX counter, Shiga toxin inh, NS1 inh, SARS PLP yeast)
C/C(=N\NC(=O)c1ccccc1O)c1ccc(Br)s1	CHX counter 64, Shiga toxin inh 54
COc1ccccc1NC(=O)C1=C(C)Nc2nc(SCc3ccccc3)nn2C1c1ccccn1 (configuration not stated)	none (no result: LmPK inhibitor, CHX counter, Shiga toxin inh, NS1 inh, SARS PLP yeast)
CCC(=O)N1c2ccc(S(=O)(=O)NC3CCCCC3)cc2CC1C (configuration not stated)	CHX counter 31
O=C(O)c1ccc(N=NNc2cccc([N+](=O)[O-])c2)cc1	CHX counter 42, Shiga toxin inh 108
O=C(Nc1ccccc1F)c1ccc(OCc2ccccc2)cc1	CHX counter 49, Shiga toxin inh 86
CCc1nc2ccc(C(=O)Nc3ccc(OC)c(OC)c3)cn2c1N(C)Cc1ccc(N(C)C)cc1	none (no result: LmPK inhibitor, CHX counter, Shiga toxin inh, NS1 inh, SARS PLP yeast)
O=C(COC(=O)/C=C/c1cccc(C(F)(F)F)c1)NC1CCCCCC1	none (no result: LmPK inhibitor, CHX counter, Shiga toxin inh, NS1 inh)
NC(=O)NC(=O)COC(=O)c1cccnc1Nc1ccccc1F	none
CSc1ncc2[nH]c(C(O)c3ccccc3)nc2n1 (configuration not stated)	none (no result: LmPK inhibitor, CHX counter, Shiga toxin inh, NS1 inh, SARS PLP yeast)
CC(=O)Nc1ccc(S(=O)(=O)NCc2nc(-c3ccccc3C)no2)cc1	none
CCn1nc(C)c(/C=N\NC(=O)c2cccc(OC)c2)c1C	none
O=C(CCCCl)NC(=S)Nc1ccc(N2CCOCC2)cc1	CHX counter 34, Shiga toxin inh 96
CC(C)Oc1ccccc1/C=N/NC(=O)C1CC1	none (no result: LmPK inhibitor, CHX counter, Shiga toxin inh, NS1 inh, SARS PLP yeast)
c1ccn2c(SCc3cn4ccsc4n3)nnc2c1	CHX counter 40, Shiga toxin inh 54
O=C(Cc1c(Cl)cccc1Cl)NC1=NCCS1	none (no result: TbPYK inhibitor, NS1 inh)
COc1ccc(Nc2oc(-c3ccc(Cl)cc3)nc2C#N)cc1	CHX counter 30, Shiga toxin inh 84
CC(C)(C)NC(=O)/C=C/c1cccc(C(F)(F)F)c1	CHX counter 14
Cc1cccc(C)c1Nc1nnc(SC(C)C(=O)Nc2c(C)n(C)n(-c3ccccc3)c2=O)s1 (configuration not stated)	none
COc1ccc(OC)c(NC(=O)c2ccccc2N(Cc2ccccc2)S(C)(=O)=O)c1	TbPYK inhibitor 13µM
Cc1ccc(NC(=O)c2cccc(Cl)c2)nc1	CHX counter 29
CC(C)n1nnnc1SCC(=O)c1ccc2c(c1)OCCO2	CHX counter 36, Shiga toxin inh 42
CCCn1c(SCC(=O)Nc2ccc3c(c2)OCO3)n[nH]c1=O	none (no result: LmPK inhibitor, CHX counter, Shiga toxin inh, NS1 inh)
CC1(c2ccccc2)CC(C)(C)n2c(O)c(C3=NC(=S)NC3=O)c3cccc1c32 (configuration not stated)	none
COc1ccc(C2c3c(n(C)c4ccccc34)C(=O)N2CC(=O)Nc2cccc(Cl)c2C)cc1 (configuration not stated)	none (no result: LmPK inhibitor, CHX counter, Shiga toxin inh, NS1 inh, SARS PLP yeast)

Compound activity from PubChem.
